# In ChEMBL document CHEMBL4513216, “Probing the Open Global Health Chemical Diversity Library for Multistage-Active Starting Points for Next-Generation Antimalarials” (ACS Infect Dis, 2020):
# Out of some 69,000 compounds screened, about 8,600 (12%) showed an effect of 50% or more. This is one part of a sample in which strong results are shown more often than they occur.
# System: Plasmodium berghei
# Assay: Screen against P. berghei liver stage (PbLuc), transformed with Luciferase, at 10uM
# Format: functional, HepG2
# Details: tested at 10 uM
row,Compound,INHIBITION
1,CC(C)CN1C(=O)CO[C@@H]2CN(C(=O)[C@H]3CCCO3)C[C@H]21,36.4%
2,CNC(=O)Cc1csc(NC(=O)C2CSCCC(=O)N2)n1 (stereo not given),50.2%
3,CCCN1CCC(CC(=O)N(C)C(C)c2cncs2)CC1 (stereo not given),6.33%
4,Cc1nc(CNCC2CN(C3CC3)CCO2)cs1 (stereo not given),27.4%
5,CC(C)C(=O)N1CCCc2c(cnn2-c2ccccc2)C1,9.05%
6,CN1CCN(Cc2cn3c(n2)CN(C(=O)c2ccccn2)CC3)CC1,25.1%
7,Cc1nc(C(=O)N2CCCC2c2cnn(C)c2)ccc1C#N (stereo not given),13.3%
8,CCN1CCn2c(C)cnc2C12CCN(C(=O)N(C)C)CC2,-18.4%
9,CN1C(=O)CCCC12CCCN(Cc1nccs1)C2 (stereo not given),16.9%
10,Cc1nn(CC(=O)O)c(C)c1NS(=O)(=O)c1cccc2ccccc12,2.97%
11,CC(C)(C)c1n[nH]cc1CNC1CCC(OCC(F)(F)F)CC1 (stereo not given),-18.5%
12,CC(C)C(CNCc1cccc2c1OCO2)N1CCOCC1 (stereo not given),24.8%
13,CC(=O)NCCC(=O)NCc1cccnc1-n1cnc2ccccc21,60.1%
14,CN(Cc1cccnc1)Cc1cncc2c1CCN(c1ccccn1)C2,51.2%
15,Cc1nnsc1C(=O)N1CCC(c2nc3ccccc3[nH]2)CC1,65.4%
16,CSc1ccc(CNC(c2ccccc2)c2nccn2C)cc1 (stereo not given),79.1%
17,Cc1ccc2c(n1)N(CCN(C)C)CCN(C(=O)c1cccs1)C2,74.2%
18,Cc1noc(CCCc2nc(C3CCOC3)no2)n1 (stereo not given),5.87%
19,c1cncc(OCc2nnn3c2CN(Cc2ccsc2)CCC3)c1,16.6%
20,CNS(=O)(=O)c1cccc(C(C)NCc2ccc(C)c(C)c2)c1 (stereo not given),62.8%
21,COc1ccc(CN(C)Cc2ccnc(C3CCCO3)n2)cc1 (stereo not given),21.95%
22,Cc1cc2nc(SCC(=O)N3CCCC3)n(C)c(=O)c2[nH]1,19.3%
23,Cc1ccc(C(=O)N2CCN(Cc3ccc(C#N)cc3)CC2)n1C,54.4%
24,COc1ccc(CN2CCC3(CC(=O)N(c4cccc(F)c4)C3)C2)cc1 (stereo not given),21.1%
25,O=c1[nH]nc2c(N3CCC(NC4CCOCC4)CC3)nccn12,33.3%
26,CN(C)C(=O)N1CC[C@@H](c2ccc3ccccc3c2)[C@H](O)C1,2.18%
27,Cc1csc(N2CCCN(C(=O)C(C)n3cncn3)CC2)n1 (stereo not given),17.4%

row,Compound,INHIBITION
1,O=C(Cc1ccccc1F)N1CCCCC1c1ccn2ccnc2n1 (stereo not given),51.5%
2,Cc1noc(C)c1CN1CCC(c2nc3cc(Cl)ccc3o2)CC1,72.3%
3,CC(C)c1cc(=O)[nH]c(-c2ccccc2CN2CCC(C)(C)C2)n1,29.4%
4,COc1ccc(Cl)c(-c2noc3ncn(CCC(=O)O)c(=O)c23)c1,25.9%
5,CC(C)(C(N)=O)N1CCN(C(=O)c2ccn(-c3cccc(Cl)c3)n2)CC1,-14.6%
6,CCN(Cc1nc2c(cnn2C)c(=O)[nH]1)c1cc(C)cc(C)c1,64.7%
7,CS(=O)(=O)N1CCN(c2ccc3ccc(C(=O)NC4CC4)cn23)CC1,22.3%
8,CS(=O)(=O)N1CCC2(CC1)CN(CC1CCOC1)c1ccccc12 (stereo not given),39.4%
9,O=C(C1CC1)N1CCC2(CCN(Cc3cccc(F)c3)CC2)CC1,-13.4%
10,COCCNC(=O)[C@@H]1C[C@H]2[C@H](CCN2c2cc(OC)ncn2)O1,7.53%
11,COc1c(C2CCCN2Cc2noc(C)n2)c(C)nn1C (stereo not given),-40.2%
12,COCCN1CC[C@@H](O)[C@@H]1Cc1ccccc1,6.32%
13,O=C(C1CCC1)N1CCC(C(=O)N2CCC(c3ccc(F)cc3)C2)CC1 (stereo not given),62.8%
14,O=C(c1ccoc1)N1CCC2(C1)CN(c1ncc(F)cn1)C2,-0.813%
15,Cc1ccc(C(=O)N2CCn3cnc(COCC4CC4)c3C2)cn1,45.2%
16,N#Cc1ccccc1OCCN1CCn2c(nnc2C2CC2)C1,39.5%
17,O=C(Nc1ccncc1)N(CCO)Cc1ccsc1,-42.2%
18,O=C([C@H]1COC[C@H]2CN(C3CCOCC3)C[C@H]21)N1CCCO1,-1.83%
19,O=C(Cc1cccs1)N1CCC2(CC1)COCCN2CC1CC1,21.7%
20,O=C(NCC1CCOC1)c1csc(-c2ccccc2)n1 (stereo not given),-10.6%
21,COc1ccc(NCc2nc(=O)n(CCC(C)C)[nH]2)cc1,-27.6%
22,Cc1ccn(CCC(=O)N2CCCC(Cc3cccnc3)C2)n1 (stereo not given),41.2%
23,CSc1[nH]nc(NC(=O)c2cccnc2)c1C#N,-35.5%
24,CC(O)c1cn(CC2CCN(C(=O)c3cscn3)CC2)nn1 (stereo not given),30.3%
25,COc1ccc(-c2nnc(CNCCn3cc(C)cn3)o2)cc1,5.7%
26,COc1ccc(F)cc1C(=O)N1C[C@@H]2CC[C@H]1CN(c1ncccn1)C2,10.7%
27,CS(=O)(=O)NCCC1CCCCN1C(=O)NCCc1ccccn1 (stereo not given),-25.6%

row,Compound,INHIBITION
1,COCCC1COC2(CCN(C(=O)c3cccn3C)CC2)C1 (stereo not given),20.6%
2,Cn1c(C(=O)N2CC[C@@]3(O)CCCC[C@H]3C2)cc2ccccc21,-9.51%
3,O=C(NCCc1cc2nc(-c3ccncc3)ccn2n1)C1CC1,23.6%
4,COc1ccc(CN2CCN(C(C)=O)CC2)cc1SC(F)(F)F,21.9%
5,COc1cccc(S(=O)(=O)NC2CNC(=O)C2)c1 (stereo not given),-12.2%
6,CN(C)C(=O)COc1ccccc1CN1CCCC2(C1)CN(C)C(=O)O2 (stereo not given),57.5%
7,CCOC(=O)N1CCN(C(=O)c2sc(-c3ccccc3)nc2C)CC1,74.7%
8,CCCN(CCC)c1ncc(S(=O)(=O)c2ccccc2)c(N)n1,52.4%
9,Cc1nc(NCC(O)CN2CCCCCC2)c2c(C)noc2n1 (stereo not given),15.7%
10,CCN(CC)S(=O)(=O)NCc1ccc(-c2ccc(C(N)=O)c(C)n2)cc1,-5.8%
11,CCC(CC)C(=O)Nc1ccc2oc(=O)n(CCN(C)C)c2c1,50.8%
12,Cc1cccc(NC(=O)Nc2c[nH]c(=O)[nH]c2=O)c1C,-13.6%
13,COc1ccc(F)c(-c2ncccc2C(=O)N2C[C@@H]3CC[C@H]2C3)c1,39%
14,Cc1csc(CN2CC[C@H]3C[C@H](C)O[C@@H]3C2)n1,15.4%
15,O=C(c1ccc(Br)o1)N1CCCC(n2cncn2)C1 (stereo not given),11.8%
16,CNC(=O)Cc1ccccc1NC(=O)C1CCCC1,42.6%
17,c1ccc(CN2CCOCC3(CCN(C4CCOCC4)C3)C2)cc1 (stereo not given),50%
18,CC(=O)N1CCN(C(=O)NC(C)Cn2ccnc2)CC1 (stereo not given),24.2%
19,N#Cc1cccc(CN2CC[C@@H]3[C@@H]2CC(=O)N3Cc2ccncc2)c1,29.9%
20,CN[C@@H](CO)C(=O)NCc1cc2n(n1)CCCN(C1CCCCC1)C2,12.5%
21,O=C(CC1=CSC2=NCCCN12)N1CCCCCC1c1ccco1 (stereo not given),-4.01%
22,CS(=O)(=O)NCc1cncc2c1CCN(C(=O)N1CCCC1)C2,37.2%
23,O=C(NCC1CC1)c1cc(Br)cnc1N1CCCCC1,16.4%
24,CN(C)C[C@@H]1CCC[C@@H]2CN(c3cccnc3)C[C@@H]21,-11%
25,Cc1cc(C2CCC2)nc(NCC(C)(C)CO)n1,-7.53%
26,CC(Cc1cccnc1)Nc1ncnc2cccc(F)c12 (stereo not given),-3.43%
27,CC(Cn1cncn1)NC(=O)Nc1ccc(F)cc1OCC1CC1 (stereo not given),-21.1%

row,Compound,INHIBITION
1,Cc1cc(NC(=O)CN2CCC(N3CCNC3=O)CC2)on1,-71.2%
2,CN(C)Cc1cc(=O)n2c(n1)CN(Cc1ccco1)CCC2,26.5%
3,Cc1ncccc1CNCC1COC2(CCCCC2)O1 (stereo not given),74.9%
4,CN(C)c1cccc(C(=O)N2CCn3c(nnc3C3CC3)C2)c1,25.4%
5,O=C(Cc1cccs1)NCc1ccnc(OC2CCOCC2)c1,-32.8%
6,Fc1ccccc1CN1C[C@H](OCC2CCOCC2)[C@H]2OCCC[C@H]21,-28.8%
7,COc1ncccc1-c1cc(C(=O)NC2CC2)ccn1,-68.7%
8,Cc1cnn(CC2CCCCN2C(=O)Cc2cccc(F)c2)c1 (stereo not given),35.9%
9,COc1ccc(CN(Cc2cc(C)no2)C2CC2)cc1,92.2%
10,Cc1ccc(CN2CC(C(=O)Nc3ccccc3)C3(CCOCC3)C2)o1 (stereo not given),-24.9%
11,COc1ccc(-c2ccccc2CCN)c(OC)c1,-2.9%
12,CC(C)c1nnc(CN2CCCC3(CC2)CN(C)C(=O)O3)o1 (stereo not given),23.9%
13,Cc1cc(C(=O)N2CCCC(C(=O)c3cccs3)C2)c(=O)[nH]c1C (stereo not given),33.3%
14,CCOc1ccc(CNC(=O)c2cnc(OC)nc2)cc1,52.7%
15,Cn1ccnc1CN1C[C@@H]2OCCN(c3ncccn3)[C@@H]2C1,28.7%
16,NC(=O)CN1CCC(c2csc(Nc3cnccn3)n2)CC1,33.8%
17,CC(=O)N1CCN(c2ccnc3c(F)cc(Br)cc23)CC1,40.6%
18,Cn1nccc1C(=O)N1Cc2cc(Cl)ccc2OC2(CCOCC2)C1,-0.902%
19,CCc1c(C(=O)N2CCOC(C)(C)C2)cnn1-c1ccccn1,4.95%
20,CCn1nc(C)cc1C(=O)OCCNC(=O)c1ccccc1,-1.95%
21,N#Cc1cccnc1N1CCCC(CO)(Cc2ccccc2F)C1 (stereo not given),-17.2%
22,O=C1N(Cc2ccc(F)cc2)CCCC12CCN(C1CCSCC1)C2 (stereo not given),33.3%
23,Cc1nc(C2CCCN(C(=O)c3ccc(N4CCCC4)nn3)C2)no1 (stereo not given),-19.4%
24,Cc1cc(NC(=O)c2ccc(Br)cc2F)n(C)n1,-77%
